# Assay outcomes deposited in PubChem BioAssay by several laboratories.
# This is a sample that favours compounds with a hit; in the whole collection about 2.2% have one here.
# PLCb3 inh: inhibitors of human phospholipase C beta3. 0.18% of 370,000 active. inhibition, % at 12.2 µM. AID 720704. Q01970. Purified PLC-beta3, fluorogenic substrate, fluorescence
# GC-B act: GC-B (human) receptor activation. P20594. HEK293-GC-B cells, CNP EC30, cGMP TR-FRET; 0% at EC30 CNP, 100% saturating CNP. activation, % at 10 µM. 0.11% of 370,000 active. AID 1920062;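 active = activation at 10 µM reaching about 35% in either raw or pattern-adjusted values, limit read from the data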
# GC-A act: GC-A (human) enzyme activation. P16066. HEK293 GC-A cells, cGMP TR-FRET, EC30 ANP; 0% at EC30 ANP, 100% saturating ANP. activation, % at 10 µM. 0.14% of 370,000 active. AID 1671463; in the data active = activation above about 40%
# Target sequence (P16066 whole entry, looked up): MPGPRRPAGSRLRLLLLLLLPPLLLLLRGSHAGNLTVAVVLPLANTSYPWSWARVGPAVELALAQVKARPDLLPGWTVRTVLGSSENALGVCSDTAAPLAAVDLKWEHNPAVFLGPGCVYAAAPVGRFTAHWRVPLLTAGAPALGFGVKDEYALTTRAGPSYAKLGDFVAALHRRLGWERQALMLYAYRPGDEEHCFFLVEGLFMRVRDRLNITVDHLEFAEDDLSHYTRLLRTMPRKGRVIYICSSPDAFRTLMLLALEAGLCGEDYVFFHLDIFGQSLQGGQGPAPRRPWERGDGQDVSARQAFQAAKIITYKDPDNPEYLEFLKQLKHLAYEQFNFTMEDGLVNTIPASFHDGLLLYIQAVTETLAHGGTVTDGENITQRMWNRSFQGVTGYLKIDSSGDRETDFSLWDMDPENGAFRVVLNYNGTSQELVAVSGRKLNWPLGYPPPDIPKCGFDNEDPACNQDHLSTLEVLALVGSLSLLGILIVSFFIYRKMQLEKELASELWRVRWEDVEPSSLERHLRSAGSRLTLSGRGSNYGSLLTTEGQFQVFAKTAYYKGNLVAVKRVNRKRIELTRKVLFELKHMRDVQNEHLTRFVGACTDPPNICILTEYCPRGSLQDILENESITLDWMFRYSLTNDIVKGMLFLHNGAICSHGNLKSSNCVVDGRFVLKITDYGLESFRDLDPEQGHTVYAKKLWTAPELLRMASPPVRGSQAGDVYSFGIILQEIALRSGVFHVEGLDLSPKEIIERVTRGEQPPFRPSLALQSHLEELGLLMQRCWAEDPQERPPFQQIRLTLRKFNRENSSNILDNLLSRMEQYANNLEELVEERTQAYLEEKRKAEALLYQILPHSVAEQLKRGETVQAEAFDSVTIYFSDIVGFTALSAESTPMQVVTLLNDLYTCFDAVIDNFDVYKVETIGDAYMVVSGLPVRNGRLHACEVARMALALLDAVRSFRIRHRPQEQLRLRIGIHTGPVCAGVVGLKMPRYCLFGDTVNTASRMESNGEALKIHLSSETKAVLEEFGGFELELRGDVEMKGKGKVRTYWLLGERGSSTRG
# Rce1 inhib: yeast Ras-converting enzyme inhibition; Q03530; yeast membranes, quenched prenylated peptide cleavage fluorescence; calls only; 0.27% of 290,000 active;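 active = fall in fluorescence gain of 50% or more versus controls, with final raw signal at or below 3038400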
# PLC-gamma1 inh: blocks human PLC-gamma1 enzyme activity; P19174; purified PLC-gamma1, fluorogenic substrate, fluorescence; inhibition, % at 12.2 µM; 0.84% of 370,000 active; in the data active = inhibition above about 9.5%
# PfM18AAP inh: PfM18AAP enzyme inhibition; recombinant PfM18AAP, H-Glu-NHMec fluorogenic cleavage; inhibition, % at 7.35 µM; 1.2% of 290,000 active;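 active = inhibition above the campaign mean inhibition over all tested compounds plus 3 SD, cut at about 28% in these data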
# PLCg1 ctr: PLC-gamma1 inhibition, counter-screen for PLC-beta3 hits | shares compounds with PLC-gamma1 inh | purified PLC-gamma1, fluorogenic substrate, fluorescence | inhibition, % at 12.3 µM | 3.1% of 3,300 active | AID 743258; in the data active = inhibition above about 9.5%
# PLCb3 confirm: human PLC-beta3 inhibition, confirmation | 1% of 3,300 active | shares compounds with PLC-gamma1 inh | inhibition, % at 12.3 µM | AID 743261 | purified PLC-beta3, fluorogenic substrate fluorescence
# Numbers stand for hits; n = inactive; x = no result given. Rule as the data show it, unless noted: active = inhibition above about 11%; inactive = the rest.
SMILES,PLCb3 inh,GC-B act,GC-A act,Rce1 inhib,PLC-gamma1 inh,PfM18AAP inh,PLCg1 ctr,PLCb3 confirm
CN(C)CC(=O)N[C@@H]1C[C@@H]2O[C@@H](CO)CC[C@@H]2O[C@@H]1CCc1ccc(C#Cc2ccccc2)cc1,n,n,n,x,n,x,x,x
O=C(NC1CCCCN(Cc2cccc(F)c2)C1=O)c1ccc2ccccc2c1 (stereo not drawn),n,n,n,x,n,x,x,x
Cc1ccc(S(=O)(=O)NC(C)(C)CSc2nncn2N)cc1,n,n,n,n,11,n,n,n
O=C(CSc1nnc(-c2ccccc2)o1)Nc1ccccc1F,n,n,n,n,n,n,x,x
O=[N+]([O-])c1cccc(/C=N\N=C2c3ccccc3-c3ccccc32)c1O,n,n,n,n,n,n,x,x
CN(CC(=O)Nc1ccccc1Cl)C(=O)CSc1nncs1,n,n,n,n,10,x,n,n
O=C(c1ccc(Br)cc1)c1cc([N+](=O)[O-])ccc1N1CCCCC1,n,n,n,n,14,n,n,n
CSc1cnn(CCC#N)c(=O)n1,n,n,n,x,12,x,n,n
Cc1ccc(OCCCCNC(C)c2ccccc2)c(C)c1 (stereo not drawn),n,n,n,n,13,n,n,n
CS(=O)(=O)N(CC(=O)O)c1ccc(C23CC4CC(CC(C4)C2)C3)cc1,n,n,n,n,n,n,x,x
NC(=O)CSc1nc2c(sc(=S)n2-c2ccccc2)c(=O)[nH]1,n,n,n,n,10,n,n,n
CCOC(=O)CNC(=O)N(C)[C@H]1C[C@H]2c3[nH]c4c(-c5cccc(C)c5)cccc4c3CCN2C(=O)[C@H]1[C@H](C)O,n,n,n,x,n,x,x,x
O=c1c2ccccc2cnn1Cc1n[nH]c(=S)n1-c1ccc(Cl)cc1Cl,x,x,x,n,x,n,x,x
NC(=O)c1ccc(NC(=O)COC(=O)CCC2CCCCC2)cc1,n,n,n,x,14,x,n,n
C=CC[C@@H](CC(=O)N[C@H](CO)Cc1ccccc1)C(=O)N[C@@H](COC(=O)[C@H](CC=C)CC(=O)OC(C)(C)C)Cc1ccccc1,n,n,n,x,9.5,x,n,n
Cc1ccc(C2(C)NC(=O)N(CC(=O)Nc3cc(S(=O)(=O)N4CCOCC4)ccc3C)C2=O)cc1 (stereo not drawn),n,n,n,n,10,n,n,n
NCCCCC(N)c1cn([C@@H](CCC(=O)O)C(=O)N2CCNCC2)nn1 (stereo partly drawn),13,n,n,x,n,x,n,n
O=C(CNC(=O)N1CC(=O)Nc2ccccc21)NCCc1cccc(F)c1,n,n,n,n,n,n,x,x
O=C1CC(c2ccccc2)Sc2ccccc2N1 (stereo not drawn),n,n,n,n,10,n,n,n
COc1ccc(CC2CCOC2=O)cc1 (stereo not drawn),n,n,n,n,10,n,n,n
Cc1cccc(-n2c(CCn3nc(C)c([N+](=O)[O-])c3C)n[nH]c2=S)c1,n,n,n,n,n,n,x,x
C=CC[C@@H](CC(=O)NCCO)C(=O)N[C@@H](COC(=O)[C@@H](CC=C)CC(=O)OC(C)(C)C)Cc1ccccc1,n,n,n,x,10.0,x,n,n
O=C(CSc1nccn1Cc1ccco1)Nc1ccc(F)cc1,n,n,n,n,n,n,x,x
Cc1cccc(C)c1N(CC(=O)NC1CCCCC1)C(=O)c1csnn1,n,n,n,n,16,n,n,n
CCn1c(C)cc(/C=C2/NC(=O)N(Cc3ccccc3F)C2=O)c1C,n,n,n,x,n,n,x,x
C#CCNC(=O)C[C@@H]1C(=O)N(Cc2ccc(OC)cc2)C2=CCN(C(=O)OC(C)(C)C)C[C@]21C(=O)OCC,n,n,n,x,n,x,x,x
O=C(NCCc1nccs1)C1CCC(=O)N(Cc2cccc(C(F)(F)F)c2)C1 (stereo not drawn),n,n,n,n,13,n,n,n
Cc1ccc(/C=C/C(=O)O)cc1S(=O)(=O)NC1CCS(=O)(=O)C1 (stereo not drawn),n,n,n,n,11.2,n,n,n
CN(C(=O)c1ccccc1)C1c2c(ccc3ccccc23)OCC1CO (stereo not drawn),n,n,n,n,10,n,n,11
O=C(NC1CCCCN(Cc2ccc(Cl)cc2)C1=O)c1ccc(COc2ccccc2)cc1 (stereo not drawn),n,n,n,x,n,x,x,x
